Results published in the supplement of paper PMC3334620.
In all, about 33,000 sequences were measured (“E-score (-0.5 to 0.5)”: median about -0.0034, highest 2% from about 0.25 on). Shown is part of a subset that was picked to be rich in the highest values.

Each sequence was assayed against T1, Yap3 (UniProt P38749) (assay: PBM E-score (8-mer binding enrichment) (E-score (-0.5 to 0.5)); higher = stronger / more preferred TF binding). Conditions: protein concentration: 100 nM; construct: GST-full length.
T1 sequence: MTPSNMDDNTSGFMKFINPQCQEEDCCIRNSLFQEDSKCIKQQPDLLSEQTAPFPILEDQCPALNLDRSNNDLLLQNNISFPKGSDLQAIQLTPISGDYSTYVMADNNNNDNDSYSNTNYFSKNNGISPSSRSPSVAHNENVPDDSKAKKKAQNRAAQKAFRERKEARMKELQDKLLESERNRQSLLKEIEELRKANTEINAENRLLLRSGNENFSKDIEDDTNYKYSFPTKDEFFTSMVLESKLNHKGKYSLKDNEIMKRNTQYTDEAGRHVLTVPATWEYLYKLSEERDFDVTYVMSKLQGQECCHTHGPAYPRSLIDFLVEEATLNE
Method: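 Universal 'all 10-mer' protein binding microarrays (Agilent AMADID 015681) probed with GST-tagged S. cerevisiae TFs (full-length or DBD) made by in vitro transcription/translation (PURExpress), about 100-200 nM. Bound TF was detected with fluorescent anti-GST. Each ungapped 8-mer (which stands for itself and its reverse complement) is scored by the PBM enrichment score (E-score), a modified Wilcoxon-Mann-Whitney statistic from -0.5 to +0.5, computed with the Universal PBM Analysis Suite. Scale: above 0.35 generally sequence-specific binding.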

Going from ACCTATTA to AAAGGCAA, the “PBM E-score” value rises from 0.11 to 0.254.

Going from TAAGGCAA to AAAGGCAG, the “PBM E-score” value falls from 0.0224 to -0.0629.

Going from GTCCCGGA to AGTCGCGA, the “PBM E-score” value rises from -0.103 to 0.272.

Going from CATCGCGA to CGTCGCGA, the “PBM E-score” value rises from 0.112 to 0.141.

Compared with AATCGCGA, AATCGCGT is lower in “PBM E-score” value: 0.255 for the first, 0.156 for the second.

Going from GGTCGCGA to ATGGTTCC, the “PBM E-score” value falls from 0.0906 to 0.0898.

Compared with CTCTTTGC, AACTTCGG is higher in “PBM E-score” value: 0.00066 for the first, 0.13 for the second.

Compared with GAATTTCC, CAATTTCC is lower in “PBM E-score” value: 0.277 for the first, 0.0859 for the second.

First: TAATTTCA
Second: AAATTTCC
The “PBM E-score” value of the first is higher: 0.309 for the first, 0.125 for the second.

Compared with AAATTTCA, CAATTTCA is higher in “PBM E-score” value: 0.0121 for the first, 0.0657 for the second.

Compared with AACAGTCG, CCAGCCCG is lower in “PBM E-score” value: -0.0471 for the first, -0.258 for the second.

Compared with GTTTACCA, CCTAAGCG is lower in “PBM E-score” value: 0.107 for the first, -0.033 for the second.

First: CCCCATCC
Second: ACGCGAGT
The “PBM E-score” value of the first is lower: -0.233 for the first, 0.087 for the second.

Compared with ACATTTAA, TATGCGAA is lower in “PBM E-score” value: 0.221 for the first, 0.0891 for the second.

Going from AACGGAAA to AATGGAAC, the “PBM E-score” value falls from 0.171 to 0.12.

Compared with AACGGAAT, AATGGAAT is higher in “PBM E-score” value: 0.262 for the first, 0.275 for the second.

First: AACGGAAG
Second: AATGGAAG
The “PBM E-score” value of the first is higher: 0.2 for the first, 0.105 for the second.

Compared with GCTCCTTA, TAATGACA is higher in “PBM E-score” value: 0.0472 for the first, 0.197 for the second.

First: TAACCTTA
Second: TAGTCTCA
The “PBM E-score” value of the first is lower: -0.0831 for the first, -0.034 for the second.

Going from AAGTACTT to ATGGATAG, the “PBM E-score” value rises from -0.202 to 0.0546.

Going from ACTAACAC to ACTAACAG, the “PBM E-score” value rises from 0.125 to 0.315.

Compared with CCTAACAG, ACATTGTG is higher in “PBM E-score” value: 0.0154 for the first, 0.0748 for the second.

First: CCATTGTC
Second: ACATTGTC
The “PBM E-score” value of the first is lower: 0.0818 for the first, 0.261 for the second.

First: GGCTTATA
Second: CTCGACGC
The “PBM E-score” value of the first is lower: -0.00779 for the first, 0.0226 for the second.

Compared with AATGTTGC, AGGATGAA is lower in “PBM E-score” value: 0.0681 for the first, 0.0231 for the second.

First: CGGATGAA
Second: CGGATGAG
The “PBM E-score” value of the first is higher: 0.265 for the first, -0.0331 for the second.

First: ATAGAAAA
Second: ATTACACG
The “PBM E-score” value of the first is higher: 0.217 for the first, 0.0795 for the second.

First: ATAACACG
Second: CTAACACA
The “PBM E-score” value of the first is lower: 0.137 for the first, 0.146 for the second.

Compared with ATTACAGA, ATTACAGG is higher in “PBM E-score” value: 0.11 for the first, 0.268 for the second.

Going from ACTACACA to ATTACACC, the “PBM E-score” value falls from 0.258 to 0.215.

First: ACTACACG
Second: ATTACACA
The “PBM E-score” value of the first is lower: 0.0255 for the first, 0.255 for the second.

First: CCTACACG
Second: ATTACAGC
The “PBM E-score” value of the first is lower: -0.251 for the first, -0.046 for the second.

Compared with ATAACACA, CCAGTGGC is lower in “PBM E-score” value: 0.273 for the first, -0.168 for the second.

Going from ATCGAGTC to CAGTAAGC, the “PBM E-score” value rises from -0.0569 to 0.0593.

Compared with AAAGATGA, ATTCTTCA is lower in “PBM E-score” value: 0.144 for the first, 0.0724 for the second.

First: ATAACCTG
Second: CGTATAAA
The “PBM E-score” value of the first is lower: -0.0425 for the first, 0.156 for the second.

Going from GATTACAA to ACCAGTTG, the “PBM E-score” value falls from 0.154 to 0.0294.

Compared with AAAAGGGG, AATCAATG is higher in “PBM E-score” value: -0.187 for the first, 0.2 for the second.

Going from AATCAATC to AATCAACC, the “PBM E-score” value falls from 0.139 to -0.0555.

Compared with AATCAATT, TATCAACA is lower in “PBM E-score” value: 0.256 for the first, 0.123 for the second.

First: CATCAACA
Second: GATCAACA
The “PBM E-score” value of the first is higher: 0.255 for the first, -0.0544 for the second.

Compared with AATCAACA, AATCAACG is lower in “PBM E-score” value: 0.304 for the first, 0.109 for the second.

First: CTCGGTAA
Second: ATGAAAAA
The “PBM E-score” value of the first is lower: 0.053 for the first, 0.278 for the second.

First: ATGAAAAT
Second: ATGAAAAG
The “PBM E-score” value of the first is higher: 0.209 for the first, 0.122 for the second.

Going from ATGAAATA to CTGAAATA, the “PBM E-score” value falls from 0.288 to 0.165.

First: GTGAAATA
Second: ACGTGCTC
The “PBM E-score” value of the first is higher: 0.0605 for the first, -0.0391 for the second.

Going from AAAGGTAA to CGGTTGAG, the “PBM E-score” value falls from 0.0127 to -0.052.

Compared with AGATTCGC, CGTCTGAC is higher in “PBM E-score” value: -0.0247 for the first, 0.066 for the second.

First: CAAGTGTG
Second: CTGACACC
The “PBM E-score” value of the first is higher: 0.0428 for the first, -0.174 for the second.

Going from ATGGCACC to CTCTGCAC, the “PBM E-score” value falls from -0.14 to -0.173.

First: GTATATAA
Second: AGGTATAA
The “PBM E-score” value of the first is higher: 0.217 for the first, 0.0868 for the second.

Compared with CTATATAA, CGGTATAA is higher in “PBM E-score” value: 0.121 for the first, 0.18 for the second.

First: ACATATAA
Second: CTCTATAA
The “PBM E-score” value of the first is higher: 0.29 for the first, 0.0647 for the second.

First: TTATATAA
Second: ATATATAA
The “PBM E-score” value of the first is higher: 0.418 for the first, 0.295 for the second.

First: ACATATAT
Second: TGATATAA
The “PBM E-score” value of the first is higher: 0.123 for the first, 0.108 for the second.

First: TGGTATAA
Second: ACATATAC
The “PBM E-score” value of the first is higher: 0.268 for the first, 0.146 for the second.

Going from GCCTGCCC to CAGAACTG, the “PBM E-score” value rises from -0.297 to 0.157.

First: AGCATGAC
Second: ACGACCTG
The “PBM E-score” value of the first is higher: -0.037 for the first, -0.18 for the second.

Compared with AAAGTGTC, CGGACTAG is lower in “PBM E-score” value: -0.0685 for the first, -0.101 for the second.

Compared with CTAGAGAG, TGCGACAA is higher in “PBM E-score” value: -0.139 for the first, -0.00108 for the second.

Compared with CGCGACAA, GGCGACAA is lower in “PBM E-score” value: 0.272 for the first, -0.181 for the second.

Going from GCGTCCCA to GGTGGCGA, the “PBM E-score” value rises from -0.121 to -0.0578.

Compared with AAGGAGCG, ACGGCAAG is higher in “PBM E-score” value: 0.00726 for the first, 0.1 for the second.

Compared with ACGGCAAT, ACGGCAAA is lower in “PBM E-score” value: 0.285 for the first, 0.134 for the second.

Going from GGAAAAAA to AAAAAAAC, the “PBM E-score” value falls from 0.248 to 0.151.

First: GGAAAACC
Second: GAAAAAAA
The “PBM E-score” value of the first is lower: -0.11 for the first, 0.287 for the second.

Compared with GGGAAAAC, GGAAAAAC is higher in “PBM E-score” value: 0.0844 for the first, 0.3 for the second.

First: GAAAAAAC
Second: AAAAAAAA
The “PBM E-score” value of the first is higher: 0.255 for the first, 0.244 for the second.

Going from GAAAAACC to CCCAGCAC, the “PBM E-score” value falls from 0.136 to -0.123.

Compared with CACAGCAA, AGTCCTAC is lower in “PBM E-score” value: 0.103 for the first, -0.125 for the second.

Going from CTACCTTC to AAGCTAAC, the “PBM E-score” value rises from 0.0321 to 0.0596.

First: CCTAAGGC
Second: CTACTTCA
The “PBM E-score” value of the first is lower: -0.38 for the first, -0.0894 for the second.

Going from GTACTTCA to ATACTTCA, the “PBM E-score” value falls from 0.287 to 0.0363.

Compared with GCCAGGCA, AACAGGCC is lower in “PBM E-score” value: -0.12 for the first, -0.258 for the second.

First: ACGCGTTG
Second: TTACCTAA
The “PBM E-score” value of the first is lower: -0.027 for the first, 0.281 for the second.

First: ATACCTAC
Second: CTACCTAA
The “PBM E-score” value of the first is lower: -0.0217 for the first, 0.126 for the second.

Compared with GTACCTAA, ATACCTAA is higher in “PBM E-score” value: -0.0819 for the first, 0.273 for the second.

Going from ATACCTAT to CTCAGACA, the “PBM E-score” value falls from 0.124 to 0.087.

Going from GCATTCAA to CGAACAAA, the “PBM E-score” value rises from 0.0939 to 0.303.

Compared with GCAACAAA, TGAACAAA is higher in “PBM E-score” value: 0.193 for the first, 0.248 for the second.

Compared with AGAACAAA, AGAACAAT is lower in “PBM E-score” value: 0.291 for the first, 0.221 for the second.

First: GGAACAAA
Second: AGAACAAG
The “PBM E-score” value of the first is higher: 0.311 for the first, 0.205 for the second.

First: GGAACAAC
Second: CGAACAAG
The “PBM E-score” value of the first is higher: 0.157 for the first, 0.0425 for the second.

Compared with CGCTCAAG, AACTGGAC is higher in “PBM E-score” value: -0.114 for the first, 0.0415 for the second.

Compared with CGCGAGAG, AAGGCTTA is higher in “PBM E-score” value: -0.0457 for the first, 0.0457 for the second.

Compared with AAGAGAGG, GTTGTTCA is higher in “PBM E-score” value: -0.163 for the first, -0.0828 for the second.
